Rows were chosen to be rich in hits. Some 11% of all compounds tested hit in one or more screens of this group.
G9a block = blocks human histone lysine methyltransferase G9a; Q96KQ7; actives 8.8% (n = 350,000); Potency, µM (highest dose often 102 µM), without a hit: top-dose activity, negative = inhibition, hits mostly inhibitors; AID 504332; G9a H3K9 monomethylation, AlphaScreen, 2 h; note: potency is the fitted concentration of half-maximal effect; % is set by controls: 0 for no effect and ±100 for the full control effect; nearly all actives have a fitted effect of over 75% in size
Target sequence (Q96KQ7 913-1193 limits assumed): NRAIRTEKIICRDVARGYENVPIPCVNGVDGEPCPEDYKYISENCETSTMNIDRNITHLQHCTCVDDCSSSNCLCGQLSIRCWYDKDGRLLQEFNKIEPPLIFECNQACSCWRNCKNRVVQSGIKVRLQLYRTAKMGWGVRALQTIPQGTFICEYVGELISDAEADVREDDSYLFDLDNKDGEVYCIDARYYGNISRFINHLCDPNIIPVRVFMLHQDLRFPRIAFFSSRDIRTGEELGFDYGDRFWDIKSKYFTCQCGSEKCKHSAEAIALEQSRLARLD
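Quantitative HTS format: methyltransferase activity on a biotin-tagged H3K9 peptide is measured by AlphaScreen, using a rabbit anti-monomethyl-H3K9 antibody with streptavidin donor and anti-IgG acceptor beads. Final levels are 20 nM enzyme, 500 nM peptide, 20 uM SAM; 2 h RT.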
PI5P4Ka inh = blocks human PI5P4K alpha kinase activity | PI5P4Kalpha enzyme, ADP-Glo luminescence, 60 min; active compounds read low | max response, % | actives 1.2% (n = 330,000); active = max response of -50% or lower; inconclusive = between -30% and -50%; inactive = -30% or higher; note: value at the top dose of about 77 µM; % is set by controls: 0 for no effect and ±100 for the full control effect
Target sequence (P48426 whole entry, looked up): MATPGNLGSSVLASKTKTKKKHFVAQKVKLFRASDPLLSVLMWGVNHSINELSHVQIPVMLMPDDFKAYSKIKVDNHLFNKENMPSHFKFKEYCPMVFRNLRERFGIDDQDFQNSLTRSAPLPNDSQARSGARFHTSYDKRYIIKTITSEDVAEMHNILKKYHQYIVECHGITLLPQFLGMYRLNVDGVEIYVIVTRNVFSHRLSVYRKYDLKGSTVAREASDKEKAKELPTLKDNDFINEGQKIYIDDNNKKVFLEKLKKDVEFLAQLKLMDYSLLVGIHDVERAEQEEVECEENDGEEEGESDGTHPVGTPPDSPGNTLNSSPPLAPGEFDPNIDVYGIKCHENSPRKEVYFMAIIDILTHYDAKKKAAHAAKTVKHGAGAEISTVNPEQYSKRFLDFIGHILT
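Enzyme plus substrate dispensed, test compounds pinned in, then ATP (5 microM final) added. After 60 min at RT, ADP-Glo reagent 1 for 45 min and reagent 2 for 30 min preceded luminescence imaging.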
JMJD2A Tudor = inhibitors of human JMJD2A Tudor domain; actives 4.4% (n = 390,000); AID 504339; AlphaScreen JMJD2A-Tudor / H3K4me3 peptide binding; Potency, µM (highest dose often 114 µM), for inactives: top-dose activity change, negative = inhibition, hits mostly inhibitors; note: potency is the fitted concentration of half-maximal effect; % is set by controls: 0 for no effect and ±100 for the full control effect; nearly all actives have a fitted effect of over 50% in size
L3MBTL1 block = inhibitors of human L3MBTL1 | AlphaScreen L3MBTL1–H3K9me1 peptide binding | Potency, µM (series often up to 57.1 µM), for inactives: at the highest dose activity, negative = inhibition, most hits filed as inhibitors | actives 0.66% (n = 230,000) | AID 485360; note: potency is the fitted concentration of half-maximal effect; % is set by controls: 0 for no effect and ±100 for the full control effect; nearly all actives have a fitted effect of over 60% in size
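L3MBTL1 50 nM + b-AHA-H3(1-15)K9me1 75 nM, 30 min RT; compound added, 30 min RT; streptavidin donor/Ni-chelate acceptor beads 10 ug/mL each final, 30 min RT dark; AlphaScreen read.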
BAZ2B inh = BAZ2B (human) inhibition; Q9UIF8; Potency, µM (titrated, usually from 114 µM), for inactives: at the highest dose activity change, negative = inhibition, hits mostly inhibitors; AlphaScreen BAZ2B-H3K14Ac peptide displacement; actives 4.4% (n = 360,000); note: potency is the fitted concentration of half-maximal effect; % is set by controls: 0 for no effect and ±100 for the full control effect; nearly all actives have a fitted effect of over 60% in size
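Complex of BAZ2B and biotin-H3K14Ac (50 nM apiece) forms over 30 min at RT, then faces library compounds up to 110 uM for another 30 min; AlphaScreen beads added, 20 min dark incubation, luminescence read.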
HP1b chromo inh = blocks HP1-beta chromodomain binding to methylated histone tails; AlphaScreen HP1-beta / biotin-H3K9me3 peptide binding; Potency, µM (top dose mostly 114 µM), without a hit: at the highest dose activity change, negative = inhibition, usual class: inhibitors; actives 0.56% (n = 390,000); AID 540317; note: potency is the fitted concentration of half-maximal effect; nearly all actives have a fitted effect of over 70% in size
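AlphaScreen: HP1-beta (50 nM) preformed 30 min with biotin-H3(1-18)K9me3 peptide (50 nM) in PBS pH 7.4, 0.01% Tween-20. Compound added for 30 min at RT, then streptavidin donor/nickel chelate acceptor beads (10 ug/mL) for 30 min.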
Active calls of the source: *; ? = inconclusive; nt = no result given; ! = not active in a repeat; [ ] = dose if it differs, or a comment. Unless noted, calls come from the whole dose curve; as a rule, active = well fitted inhibition curve with a large enough effect; inconclusive = small, poorly fitted or top-dose-only effect; inactive = no such curve, though single readings can be large or run the other way.

SMILES	G9a block	PI5P4Ka inh	JMJD2A Tudor	L3MBTL1 block	BAZ2B inh	HP1b chromo inh
O=C(NCc1ccco1)C1CCCN1C(=O)Nc1ccc(Cl)cc1 (stereo not given)	2%	-30	14µM*	9%	nt	-4%
O=C(COC(=O)c1ccc(O)cc1)Nc1ccc(S(=O)(=O)N2CCCC2)cc1	nt	0	-18%	-4%	nt	18%
CCN=C1S/C(=C/c2ccc(-c3ccc(Cl)cc3C(=O)O)o2)C(=O)N1CC	45µM*	-25	-15%	nt	?	44%
COc1cc(NS(=O)(=O)c2ccc(C)cc2)c2ncccc2c1	11%[59 µM]	1	-7%	9%	11%	77%
CN(C)C(=O)CSc1nnc2sc3ccccc3n12	4%	-4	6%	3%	-6%	21%
CCOC(=O)N1CCc2[nH]c3ccc(C)cc3c2C1	10µM*	6	?	-23%	?	-35%
Cc1ccc(C(=O)N2CC(=O)Nc3ccc(Br)cc3C2c2ccc(F)cc2)cc1C (stereo not given)	-27%[59 µM]	nt	-23%	nt	-18%	13%
CCc1cccc(C)c1NS(=O)(=O)c1c(C(=O)N2CCC(C)CC2)c(C)n(C)c1C	6%[59 µM]	nt	-21%	nt	?	18%
Cc1ccc(-c2ccc(CCC(=O)O)o2)cc1	?	nt	?	-2%	-34%	-15%
Cc1ccc2nsnc2c1S(=O)(=O)Nc1cccc2nsnc12	45µM*	-17	-23%	-30%	-38%	15%
COc1cccc(-n2c(C)cc(/C=C3/C(=N)N4C(=NC3=O)SN=C4S(C)(=O)=O)c2C)c1	45µM*	-63*	?	nt	56µM*	-11%
CC(=O)ON1C(C)(C)Cc2noc(N)c2C1(C)C	21%[59 µM]	3	-8%	0%	3%	27%
Cc1ccc(S(=O)(=O)C(CNC(=O)COc2ccccc2)c2ccco2)cc1 (stereo not given)	-2%[59 µM]	nt	-14%	nt	-10%	21%
COC(=O)[C@@]1(Cc2ccc(F)cc2)[C@H]2c3cc(C(=O)N(C)C)n(CCSCCO)c3C[C@H]2CN1C(=O)c1ccccc1	?	-1	-30%	-6%	?	28%
CC(C)(C)c1ccc(OCC(O)CSc2ncn[nH]2)cc1 (stereo not given)	8.9µM*	nt	32µM*	nt	-8%	30%
O=C(NCc1ccco1)C1CCCN1C(=O)Nc1cccc(Cl)c1 (stereo not given)	-11%	-12	-6%	-23%	-16%	34%
Cc1c(/C(O)=C2/C(=O)C(=O)N(Cc3cccnc3)C2c2cccs2)cnn1-c1ccccc1 (stereo not given)	?	0	-25%	nt	-31%	17%
CN1CCCCC1CCN1c2ccccc2Sc2ccc(S(C)=O)cc21 (stereo not given)	5.6µM*!	4	-20%	-11%	-21%	14%
COc1ccccc1-n1cc2c([N+](=O)[O-])cc([N+](=O)[O-])cc2n1	10µM*	5	-27%	nt	?	25%
C[C@@H]1NC(=O)N(CCCn2ccnc2)C1=O	12%	-5	-28%	nt	50µM*	15%
Cc1cc(C)c(NC(=O)Cn2c(=O)n(CCC(=O)N3CCc4ccccc4C3)c(=O)c3ccccc32)c(C)c1	-7%[59 µM]	nt	-17%	nt	?	36%
CCC(C)(C)NC(=O)Cn1c(=O)ccc2cc(S(=O)(=O)N3CCC(C)CC3)ccc21	12%[59 µM]	nt	-26%	nt	4%	21%[57 µM]
CN(C)c1ccc(NC(=O)COC(=O)c2cc(Cl)ccc2[N+](=O)[O-])cc1	6.3µM*	3	25µM*	?	35µM*	50µM*
O=C(NCC1CCN(C(=O)c2c(F)c(F)c(F)c(F)c2F)CC1)c1c(F)c(F)c(F)c(F)c1F	79µM*	5	3%	nt	-1%	24%
Cc1ccc2oc(=O)c3cc(C(=O)N4CCN(c5ccccc5F)CC4)sc3c2c1	5%[59 µM]	nt	-13%	nt	-4%	41%
SMILES	G9a block	PI5P4Ka inh	JMJD2A Tudor	L3MBTL1 block	BAZ2B inh	HP1b chromo inh
CN(C(=O)CSc1nnc(C(F)(F)F)n1C)c1c(N)n(Cc2ccccc2)c(=O)[nH]c1=O	nt	1	nt	nt	nt	nt
Cc1ccccc1-c1ccc2ncnc(NCc3cccs3)c2c1	-37%[0.501 µM]	nt	nt	nt	nt	nt
CC(C)c1ccc(NC(c2nnc(-c3ccccc3)o2)c2ccc(F)cc2Cl)cc1 (stereo not given)	10%[59 µM]	nt	-11%	nt	-14%	-5%
COc1ccc(CCNC(=O)C(C(=O)c2ccccc2)n2cc(Cl)ccc2=O)cc1OC (stereo not given)	50µM*	1	-3%	12%	9%	41%
COC(=O)c1ccc(/C=C/C(=O)c2ccc(OC)cc2)cc1	-8%	nt	100µM*	-8%	11%	3%
Cc1cccc(-n2c(C)cc(/C=N\NC(=O)c3ccco3)c2C)c1	45µM*	-23	-30%	-7%	?	-9%
Fc1ccc(CN2CCSCC2)cc1F	32µM*	-6	4µM*	-9%	?	?
COc1ccc(C2=NN(C(=O)CSc3nnc(C)n3C)C(c3ccco3)C2)cc1 (stereo not given)	50µM*	0	-21%	15%	-5%	25%
CC(C)Cn1c(-c2ccc(S(=O)(=O)N3CCCC3)cc2)csc1=Nc1ccccc1	8.9µM*	nt	?	nt	?	-16%
CCOc1ccc(C2=NC(c3cccs3)=Nc3ccc(CC)cc3N2)cc1OCC	10µM*	nt	25µM*	nt	10µM*	?
CC/C=C\C/C=C\C/C=C\C/C=C\C/C=C\C/C=C\CCC(=O)O	7.1µM*	nt	nt	nt	nt	nt
COc1ccc(NC(=O)C2=C(C)Nc3ncnn3C2c2sccc2C)cc1 (stereo not given)	3%[59 µM]	nt	-13%	nt	-1%	17%[57 µM]
COC(=O)c1c(NC(=O)CN2CCC3(O)CCCCC3C2c2ccccc2OC)sc(C)c1C (stereo not given)	-41%	-2	?	-6%	-32%	9%
CC(C)C(NC(=O)c1ccco1)C(=O)NC1CCCCCC1 (stereo not given)	79µM*	1	-10%	nt	-2%	38%
CN(CCNC(=O)c1ccc(/C=N/O)nc1)Cc1ccccc1	25µM*	-7	8.9µM*	-8%	?	4%
CC(=O)C1=C(O)C(=O)N(Cc2ccccc2)C1c1ccco1 (stereo not given)	50µM*	-3	?	-24%	?	15%
CCCN(CCC)S(=O)(=O)c1ccc(C(=O)Nc2nnc(CSC)o2)cc1	-31%	-1	50µM*	5%	?	-9%
COc1ccc(NC(=O)N2CCCC3(CCN(S(C)(=O)=O)CC3)C2)cc1	6%[12.7 µM]	nt	nt	nt	nt	nt
COc1ccccc1CCNC(=O)Cc1c(C)c2cc3c(C(C)(C)C)coc3c(C)c2oc1=O	-30%[59 µM]	nt	-22%	nt	-20%	32%
CCN(CC)CCNS(=O)(=O)c1ccc(OC)c(Br)c1	4µM*	10	56µM*	nt	8%	28%
O=C(/C=C/c1ccco1)NC(=S)Nc1cccc(C(=O)O)c1	8.9µM*	-74*	20µM*	nt	32µM*	20µM*

Screens from PubChem BioAssay.
